# SNCA expr inh: Primary qHTS assay for inhibitors of alpha-synuclein gene (SNCA) expression | HEK-293 SNCA-luciferase knock-in, luminescence, 24 h | Potency, µM (series often up to 57.2 µM), without a hit: top-dose activity change, negative = inhibition, most hits filed as inhibitors | actives 0.17% (n = 140,000);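 further: potency means the concentration at half of the fitted maximal effect; plate controls were DMSO cells for no effect and cell-free wells for full effect; nearly all actives have a fitted effect of over 45% in size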
# IP6K1 inhibitor: Primary qHTS assay for small molecule inhibitors of Inositol hexaphosphate kinase 1 (IP6K1). Inositol hexakisphosphate kinase 1 (Homo sapiens), Q92551. IP6K1 kinase, ADP-Glo luminescence, 2 h; stronger effect = lower value. activity change, % (series mostly up to about 58 µM). actives 0.81% (n = 140,000); in the data active means activity change below about -25%; further: on the % scale 0 is the no-effect control and ±100 the full control effect
#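 ADP-Glo luminescence measures ADP made by human IP6K1 during a 2 h RT reaction with ATP/IP6 (mix at 1.3 mM/130 uM); top library doses 57.5 and 19.1 uM final.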
# KDM5B inh: Primary screen for KDM5B Histone Demethylases FDH-coupled qHTS; AID 1347165, 2019; KDM5B demethylase, FDH-coupled NADH fluorescence (FDH is formaldehyde dehydrogenase); actives 2.6% (n = 220,000); Potency, µM (series often up to 57.7 µM), hits mostly inhibitors; further: potency means the concentration at half of the fitted maximal effect; 0% is about no effect; nearly all actives have a fitted effect of over 70% in size
# Target sequence (Q9UGL1 whole entry, looked up): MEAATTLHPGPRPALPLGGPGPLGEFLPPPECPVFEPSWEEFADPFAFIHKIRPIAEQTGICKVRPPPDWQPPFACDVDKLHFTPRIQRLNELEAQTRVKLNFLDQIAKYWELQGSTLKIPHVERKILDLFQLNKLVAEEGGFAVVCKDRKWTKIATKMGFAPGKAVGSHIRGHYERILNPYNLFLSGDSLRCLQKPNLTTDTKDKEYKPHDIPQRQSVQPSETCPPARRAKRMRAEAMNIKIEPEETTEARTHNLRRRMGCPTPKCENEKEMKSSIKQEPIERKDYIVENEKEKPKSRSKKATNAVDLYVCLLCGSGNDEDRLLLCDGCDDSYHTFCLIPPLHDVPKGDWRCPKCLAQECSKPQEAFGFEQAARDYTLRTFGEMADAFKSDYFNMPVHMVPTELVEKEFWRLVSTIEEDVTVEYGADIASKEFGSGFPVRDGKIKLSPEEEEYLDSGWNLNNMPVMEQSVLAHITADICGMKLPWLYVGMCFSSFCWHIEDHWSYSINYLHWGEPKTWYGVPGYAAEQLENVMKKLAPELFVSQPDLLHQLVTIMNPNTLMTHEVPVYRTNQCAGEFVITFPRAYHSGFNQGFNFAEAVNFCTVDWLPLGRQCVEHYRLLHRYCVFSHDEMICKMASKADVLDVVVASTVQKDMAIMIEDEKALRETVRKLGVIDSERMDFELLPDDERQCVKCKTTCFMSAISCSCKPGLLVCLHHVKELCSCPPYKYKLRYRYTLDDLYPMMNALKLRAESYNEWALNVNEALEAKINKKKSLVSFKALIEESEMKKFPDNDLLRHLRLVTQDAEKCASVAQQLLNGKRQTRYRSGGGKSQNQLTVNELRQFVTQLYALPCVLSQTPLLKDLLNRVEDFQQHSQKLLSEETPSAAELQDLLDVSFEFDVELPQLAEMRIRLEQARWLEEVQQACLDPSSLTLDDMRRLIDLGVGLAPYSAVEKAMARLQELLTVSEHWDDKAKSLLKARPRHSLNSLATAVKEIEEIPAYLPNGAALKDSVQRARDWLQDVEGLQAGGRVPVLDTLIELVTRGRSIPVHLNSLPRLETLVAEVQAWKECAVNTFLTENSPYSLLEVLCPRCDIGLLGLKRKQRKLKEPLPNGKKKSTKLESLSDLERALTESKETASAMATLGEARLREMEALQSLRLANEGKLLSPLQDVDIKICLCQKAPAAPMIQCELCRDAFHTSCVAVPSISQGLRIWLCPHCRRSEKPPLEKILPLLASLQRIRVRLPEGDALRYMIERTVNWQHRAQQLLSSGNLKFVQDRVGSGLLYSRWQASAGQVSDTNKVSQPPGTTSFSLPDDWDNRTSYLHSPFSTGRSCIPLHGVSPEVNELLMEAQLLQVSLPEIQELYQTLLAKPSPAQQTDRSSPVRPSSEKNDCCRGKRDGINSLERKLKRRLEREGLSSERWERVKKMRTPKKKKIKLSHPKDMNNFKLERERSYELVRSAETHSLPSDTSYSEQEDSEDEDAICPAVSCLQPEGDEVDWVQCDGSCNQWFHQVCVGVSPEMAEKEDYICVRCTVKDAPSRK
#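 Compound dilutions met 200 nM (final) KDM5BΔAP for 10 min at room temperature before substrate addition. The substrate mix held 12.5 µM H3K4me3 with cofactors 25 µM α-ketoglutarate and 50 µM Fe²⁺. NADH signal gain over 30 min defined activity.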
# HEK293 viab: GF-AFC viability counterscreen for inhibitors of alpha-synuclein gene (SNCA) expression | HEK-293-SNCA-luc viability, GF-AFC fluorescence, 24 h | Potency, µM (titrated, usually from 57.1 µM), inactives show top-dose activity change, negative = cytotoxicity, most hits filed as cytotoxic | actives 0.12% (n = 150,000);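 further: potency means the concentration at half of the fitted maximal effect; 0% = DMSO-treated cells and -100% = medium-only wells without cells; nearly all actives have a fitted effect of over 30% in size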
#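 Cytotoxicity counterscreen: after 24 h compound treatment of genome-edited SNCA-luciferase HEK-293 cells, live-cell protease substrate GF-AFC read by fluorescence after 30 min; activity scaled between DMSO (0%) and medium-only (-100%), curves Hill-fitted.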
# * marks the source's active call; other numbers are inactive results; i = inactive; u = inconclusive; x = not tested or not shown; ! = repeats disagree; [ ] = another dose, or the depositor's remark. Hits are enriched below; roughly 2.9% of the tested compounds scored in any of these assays. Unless noted, the call rests on the fitted dose curve; in most records, active means well fitted curve in the direction sought with a large enough effect; inconclusive means small, poorly fitted or top-dose-only effect, or another doubt; inactive means no such curve, though single readings can be large; an effect the other way counts as inactive or inconclusive.
SMILES,SNCA expr inh,IP6K1 inhibitor,KDM5B inh,HEK293 viab
CNC(=O)C1(C)CN(Cc2ccccc2)Cc2ccc(Nc3ccccc3)nc21 (centres undefined),-14.2%[87.6 µM],-2.3,35.5µM*,u
O=C(O)CCC(=O)N[C@H]1CO[C@H]2[C@@H]1OC[C@@H]2Nc1nccc(-c2cccc(F)c2)n1,10.5%[87.6 µM],-3.3,31.6µM*,1.2%[87.6 µM]
Cc1nc(-c2ccc(OC3CCN(C(=O)CCc4nc5ccccc5[nH]4)C3)cc2)no1 (centres undefined),-28.7%,-3.5,i,-15.2%
O=C1CO[C@H]2CN(Cc3ccncc3)C[C@H]2N1Cc1ccc(F)cc1,14.8%[87.6 µM],-11.4,35.5µM*,-0.3%[87.6 µM]
OCc1ccc(-c2cc(-c3ccncc3)c3cncn3c2)cc1,-14.1%[87.6 µM],2.2,u,2.0%[87.6 µM]
Cc1ccc(-c2ccc3nnc(CNC(=O)c4ccc(Cl)cc4)n3n2)cc1,20.6%,-5.7,u,-7.4%
COc1cc(NC(=O)c2cn(C3CCCC3)c(=O)c3c2c2ccccc2n3C)cc(OC)c1OC,23.3%,-0.1,i,-2.4%
COc1cccc(NC(=O)c2cc3c(N4CCCC4)nc(C)cn3n2)c1,19.7%,-5.0,35.5µM*,u
COC(=O)N1CCN(c2nc3ncccc3o2)CC1,1.7%[87.6 µM],-0.9,u,-6.1%[87.6 µM]
CSc1ccc(CN(C)C(=O)c2cc(F)cc(F)c2)cc1,x,x,i,x
C[S+](=O)([O-])Nc1cccc(-c2cc(-c3cccnc3)c3cncn3c2)c1,2.1%[87.6 µM],-11.0,35.5µM*,-9.2%[87.6 µM]
Cc1c(C(=O)N2CCN(c3ccccc3)CC2)oc2c1C(=O)CCC2,x,x,i,x
CN(C)c1cccc(C(=O)N2CCC3(CC2)N=C(c2cccc(Br)c2)NO3)c1,2.5%,-9.9,31.6µM*,2.2%
Cc1c(OCc2cccc(-c3ccc(C(=O)O)cc3)c2)cc2c(c1C)C(=O)C(C1CCCC1)C2 (centres undefined),x,6.6,x,u
CCc1ccc(CN2CC3ON=C(C(=O)O)C3C2)cc1 (centres undefined),-16.7%[87.6 µM],-2.4,112µM*,6.5%[87.6 µM]
O=C(CN1CCN(c2ccccn2)CC1)Nc1cc(F)ccc1F,x,x,i,x
CC(C)CNc1ccc2nncn2n1,-2.3%,-3.2,u,0.9%
COc1ccc2c(c1)C(COCc1ccc(C(=O)O)cc1)=CC(C)(C)CO2,x,-0.9,x,x
CN(C)CCN(C)C(=O)c1ccc(-c2ncc3cnc(-c4cccc(F)c4)cn23)cc1,13.9%[87.6 µM],2.0,39.8µM*,-2.3%[87.6 µM]
COc1ccc(C(=O)N2CCC(N3CCNC3=O)CC2)cc1,31.4%[87.6 µM],-21.9,89.1µM*,-1.8%[87.6 µM]
O=C(NC1CCC1)c1ccc2c(c1)C1(CCN(CC3CC3)C1)CN2Cc1ccccc1 (centres undefined),-12.1%[87.6 µM],-5.6,39.8µM*,-21.6%[87.6 µM]
CC1=C[C@@H](CN(C)C)[C@H](C(C)C)C[C@H]1Cc1nc2c(C)cccc2[nH]1,-2.8%[87.6 µM],2.4,i,-19.4%[87.6 µM]
COc1ccc(Nc2cnc3ccc(-c4ccccc4)nn23)cc1,-12.2%[87.6 µM],7.6,i,-4.9%[87.6 µM]
COc1ccc(NS(=O)(=O)c2ccc(OCC(=O)NCc3ccc4c(c3)OCO4)c(C)c2)cc1,x,x,i,x
Cc1ccc(C2Cn3nnc(-c4noc(-c5ccc(N(C)C)cc5)n4)c3CO2)cc1 (centres undefined),37.9%,8.3,u,-0.8%
SMILES,SNCA expr inh,IP6K1 inhibitor,KDM5B inh,HEK293 viab
CCOCCOC1CCN(C(=O)c2ccccn2)CC1,-16.5%,6.9,i,1.1%[12.5 µM]
Cn1c(=O)c2c(nc(NCc3cccs3)n2Cc2ccc(Cl)cc2)n(C)c1=O,x,x,i,x
O=C(Cc1ccccc1Cl)NCc1nnc2c(-c3nc(C4CC4)no3)cccn12,-14.4%,3.5,u,1.1%
Cc1cc(=O)n(CC(=O)Nc2cccc(C(C)C)c2)c(N2CCc3ccccc3C2)n1,1.9%,26.1,22.4µM*,-8.2%
CCC(C(=O)Nc1ccc2c(c1)CN(Cc1ccccc1OC)C(=O)C(C)O2)c1ccccc1 (centres undefined),-10.3%,14.1,i,-5.1%
O=C(Nc1ccc2c(c1)CCC2)c1cc2n(n1)CC(c1ccc(Cl)cc1)OC2 (centres undefined),34.0%,-5.7,31.6µM*,-1.6%
CN(C)CCNC(=O)c1ccc2c(c1)C1(CCCN(CC3CC3)C1)CN2C (centres undefined),10.8%[87.6 µM],6.8,35.5µM*,-15.6%[87.6 µM]
Cc1cccc(CC(=O)N2CCC(Nc3cccn4ncnc34)CC2)c1,17.2%,11.2,u,-2.9%
CCOc1ccccc1NC(=O)N1CC[C@@H](c2ccc3c(c2)OCO3)[C@H](O)C1,-0.5%,-9.9,i,4.7%
CCCCN1C(=O)C(C)=C(C)C1c1cn(C)c2ccccc12 (centres undefined),x,x,i,x
COC[C@@H]1CN(C(=O)c2cccc3[nH]ccc23)C[C@H]1c1nc(C)no1,4.8%,-6.4,20µM*,0.4%
Clc1cc(NC2CCCC2)n2nccc2n1,57.2%[87.6 µM],6.2,i,2.1%[87.6 µM]
CNC(=O)c1cc(NC(=O)C2CCC2)cc2nc(C)ccc12,-9.7%,22.4,31.6µM*,6.9%
Clc1cccc(CN2CC(CNc3cccnc3)C3(C2)CN(c2ccccc2)C3)c1 (centres undefined),u,-2.2,31.6µM*,-17.6%[87.6 µM]
Nc1ccc2ncnc(N3CCCC3)c2c1,-18.7%,6.0,28.2µM*,6.1%
OCc1ccc(-c2ccc3nnc(-c4ccccn4)n3n2)cc1,5.8%[87.6 µM],-11.7,31.6µM*,7.4%[87.6 µM]
CCOc1nccnc1NC1CCN(S(=O)(=O)C2CC2)CC1,1.1%,-1.0,31.6µM*,9.6%
CNCCN1C(=O)CC[C@H]2CN(C(=O)c3ccnc(NC)c3)CC[C@H]21,21.2%,5.4,25.1µM*,-2.4%
Cc1ccc2cc(CN3C[C@@H](CO)[C@H](c4nc(C)no4)C3)c(=O)[nH]c2c1,-4.5%,-3.7,28.2µM*,-8.2%
COC(=O)CNC(=O)c1nc(-c2cc(Cl)cc(Cl)c2)c2ccccn12,28.3%,2.0,25.1µM*,8.9%
O=C(Nc1ccc(Cl)cc1)c1cc2n(n1)CC(c1ccc3c(c1)OCO3)OC2 (centres undefined),-23.6%,7.7,28.2µM*,-1.1%
Cc1cccc(S(=O)(=O)N2CCCN(C)c3ccccc32)c1,-19.3%,-5.8,i,-0.9%
COCCn1c(N(C)Cc2ccccc2)nc2c1c(=O)[nH]c(=O)n2C,x,x,i,x
CC(NC(=O)COc1ccc(F)cc1)C(=O)N1CCN(c2ccccn2)CC1 (centres undefined),u,11.7,28.2µM*,-12.2%
COCCN1CCC2(C1)CN(C)c1ccc(C(=O)NCc3ccccc3)cc12 (centres undefined),124.3%[87.6 µM],-2.2,35.5µM*,5.0%[87.6 µM]
COCCN1Cc2nc(-c3cc(F)cc(F)c3)ccc2OCC1=O,-24.2%[87.6 µM],-7.3,i,-5.5%[87.6 µM]

# Bioassay records as filed in PubChem BioAssay.
